Screens (PubChem BioAssay)
A selection: hits, their analogues and other compounds. The true share with any hit is near 7.2%.
SNCA viab count: reduces viability of HEK-293 SNCA reporter cells; HEK-293-SNCA-luc viability, GF-AFC fluorescence, 24 h; Potency, µM (top dose mostly 57.1 µM), without a hit: top-dose activity change, negative = cytotoxicity, usual class: cytotoxic; 0.12% of 150,000 active; AID 1671193;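 further: 0% = DMSO-treated cells and -100% = medium-only wells without cells; nearly all actives have a fitted effect of over 30% in size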
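HEK-293-SNCA-luc cells (1500/well) plated 24 h, then exposed 24 h to a dilution series; GF-AFC added 30 min at 37C, fluorescence 405/540 nm; normalised to medium-only and DMSO wells, Hill fit.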
HEK cytotox: kills HEK 293 cells | HEK 293 viability, ATP luminescence (CellTiter-Glo), 48-72 h | Potency, µM (doses to about 115 µM), without a hit: at the highest dose activity change, negative = cytotoxicity, hits mostly inhibitors | 6.6% of 94,000 active | AID 1345083; further: nearly all actives have a fitted effect of over 60% in size
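qHTS cytotoxicity; HEK 293, 250 cells/well; compound pinned; 48 or 72 hr, 37 degree Celsius, 5% CO2, 95% humidity; CellTiter-Glo, 10 min RT; luminescence (ATP).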
hNpr1 antagonist: blocks ANP-stimulated signaling of human Npr1 receptor | HEK293 hNpr1 GloSensor cGMP, ANP-stimulated luminescence | 1.6% of 76,000 active | Potency, µM (doses to about 46.3 µM), inactives show at the top dose activity change, negative = inhibition, usual class: inhibitors | P16066 | AID 1347048; calls by dose curve; further: nearly all actives have a fitted effect of over 60% in size
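Compound pre-incubated 30 min at room temperature on GloSensor-loaded HEK293 cells stably carrying hNpr1 and the pGS-40F cGMP biosensor. Stimulation uses hNppA at 0.1 nM final; luminescence is taken at baseline and 20 min post-agonist.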
FLuc inh: Photinus pyralis luciferase inhibition; P08659; purified P. pyralis luciferase, luminescence, biochemical; Potency, µM (top dose mostly 115 µM), usual class: inhibitors; 2.5% of 76,000 active; AID 1347043; further: nearly all actives have a fitted effect of over 65% in size
Target sequence (P08659 whole entry, looked up): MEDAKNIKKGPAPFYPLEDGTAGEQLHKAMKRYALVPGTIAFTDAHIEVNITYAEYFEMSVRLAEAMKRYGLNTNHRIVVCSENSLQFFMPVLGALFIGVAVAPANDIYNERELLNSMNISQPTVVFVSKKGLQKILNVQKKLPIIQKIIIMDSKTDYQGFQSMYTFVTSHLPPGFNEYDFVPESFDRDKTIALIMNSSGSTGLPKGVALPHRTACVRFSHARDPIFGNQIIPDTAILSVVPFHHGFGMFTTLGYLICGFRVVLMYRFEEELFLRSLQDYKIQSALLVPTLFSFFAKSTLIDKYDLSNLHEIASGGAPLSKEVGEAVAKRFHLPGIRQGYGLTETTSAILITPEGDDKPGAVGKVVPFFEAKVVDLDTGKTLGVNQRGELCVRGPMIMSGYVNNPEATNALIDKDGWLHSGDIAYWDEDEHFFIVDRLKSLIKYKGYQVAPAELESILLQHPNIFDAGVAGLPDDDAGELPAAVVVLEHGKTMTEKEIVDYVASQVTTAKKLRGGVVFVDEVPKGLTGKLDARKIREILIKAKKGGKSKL
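Luminescence read by CCD imaging after purified firefly luciferase (10nM final) was added to substrate buffer holding 10uM D-luciferin and 10uM ATP, pH 7.5, pre-dosed with compound.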
SNCA expr inh: reduces expression of the alpha-synuclein gene; AID 1671194; Potency, µM (top dose mostly 57.2 µM), without a hit: top-dose activity change, negative = inhibition, hits mostly inhibitors; HEK-293 SNCA-luciferase knock-in, luminescence, 24 h; 0.17% of 140,000 active;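 further: plate controls were DMSO cells for no effect and cell-free wells for full effect; nearly all actives have a fitted effect of over 45% in size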
NIH3T3 tox: kills NIH 3T3 cells | 4.3% of 94,000 active | NIH 3T3 viability, CellTiter-Glo ATP luminescence, 48-72 h | Potency, µM (highest dose often 96.7 µM), for inactives: top-dose activity change, negative = cytotoxicity, hits mostly inhibitors; further: nearly all actives have a fitted effect of over 55% in size
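NIH 3T3 cells at 400 cells/well received 23 nL of compound by pintool and were incubated 48 or 72 h at 37 °C. Viability was read as ATP-coupled CellTiter-Glo luminescence.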
Numbers without * were called inactive; i = inactive; ? = inconclusive; . = not tested or not shown; [ ] = dose if it differs, or a comment. Unless noted, the call rests on the fitted dose curve; in most records, active means well fitted curve in the direction sought with a large enough effect; inconclusive means small, poorly fitted or top-dose-only effect, or another doubt; inactive means no such curve, though single readings can be large; an effect the other way counts as inactive or inconclusive. Unless noted, on the % scale 0 is the no-effect control and ±100 the full control effect; potency means the concentration at half of the fitted maximal effect.

SMILES	SNCA viab count	HEK cytotox	hNpr1 antagonist	FLuc inh	SNCA expr inh	NIH3T3 tox
CSc1ccc(-c2cccc(C(=O)NCCNC(=O)N(C)C)c2)cc1	-5%[12.5 µM]	25µM*	.	.	24%	?
Cc1noc2c(N3CCN(Cc4ccccc4)CC3)cc(-c3cccnc3)nc12	?	63µM*	-17%[70.6 µM]	i	-43%[87.6 µM]	?
COc1ccc(NC(=O)c2ccc3c(c2)OCCN(CCC(C)C)C3)cn1	-11%[87.6 µM]	?	?	i	-17%[87.6 µM]	?
Cc1ccccc1C(=O)N1CCC(N2C(=O)c3c(c(C)nn3-c3ccccc3)C2C)CC1 (configuration not stated)	.	45µM*	.	.	.	?
CCC(CC)C(=O)NC[C@@H]1C=C(C)[C@H](Cc2nc3ccc(OC)cc3[nH]2)C[C@H]1C(C)C	40µM*	45µM*	-22%[70.6 µM]	i	?	?
CN(Cc1cccc(N2CCN(S(=O)(=O)c3ccccc3C(F)(F)F)CC2)c1F)S(C)(=O)=O	.	35µM*	.	.	.	?
CCCNC(=O)c1coc(COc2ccc3c(c2)C(c2ccc(C)cc2)N(C(=O)C2CC2)CC3)n1 (configuration not stated)	-1%	?	-8%	i	-9%	?
COc1cccc(CN2CC[C@@H]3C(=O)NCCCCCCN(Cc4ccncc4)[C@@H]3C2)c1OC	?	-23%	-6%	i	-2%	-24%
Cc1ccc(-n2c(C3CCN(C(=O)c4ccc5cc[nH]c5c4)CC3)n[nH]c2=O)cc1	-6%	10%	2%	i	4%	32µM*
COCCCn1c(=O)c(C(=O)NCc2cccs2)nc2cccnc21	1%	-7%	.	.	-12%	-20%
CCCCS(=O)(=O)N1CCc2nn(CCOC)c(=O)n2CC1	6%	-18%	3%	i	-11%	-7%
O=C(c1cccc(F)c1)N1CCC2(CC1)CC(N(Cc1ccc(F)cc1)C1CC1)CCO2 (configuration not stated)	0%	?	2%	i	22%	?
Cc1noc2c(NCCN(C)C)cc(-c3cccc(C(F)(F)F)c3)nc12	3%[87.6 µM]	32µM*	5%[70.6 µM]	i	1%[87.6 µM]	32µM*
O=C(C1CC1)N1CCC(c2nn(-c3ccccn3)c(=O)[nH]2)CC1	-1%[87.6 µM]	i	.	.	-11%[87.6 µM]	-19%[138 µM]
CC(C)CC(=O)N1[C@@H]2CC[C@H]1CC(NC(=O)c1ccncc1)C2 (some centres not stated)	0%	i	-1%	i	-3%	-9%
C#CCNC(=O)C[C@@H]1CCN(C(=O)CCCCC)C[C@@H]1CC	6%[87.6 µM]	?	-2%[70.6 µM]	i	-20%[87.6 µM]	-24%[174 µM]
Cc1cnc(NC(=O)c2ccc3c(c2)OCCN(C2CCC2)C3)s1	-4%[87.6 µM]	?	-18%[70.6 µM]	?	16%[87.6 µM]	?
O=C(CNC(=O)c1cccc(-c2ccc(C(F)(F)F)cc2)c1)NCc1ccccc1F	-1%[12.5 µM]	22µM*	.	.	-14%	?
COc1cccc(CCC(=O)N2CCC(Cc3nc(-c4ccccc4)no3)CC2)c1	10%	?	?	i	-7%	?
Cc1ccc(-n2c(C3CCN(C(=O)c4cccc(F)c4)CC3)n[nH]c2=O)cc1	2%	12%	3%	i	-2%	35µM*
C[S+](=O)([O-])NC1CCN(c2ccc3nnc(-c4ccccc4)n3n2)C1 (configuration not stated)	.	-9%	.	.	.	-19%
COc1ccccc1-c1cc2c(ccn2C)c(C(=O)NCC2CCOCC2)n1	-1%[87.6 µM]	?	3%[70.6 µM]	i	2%[87.6 µM]	?
N#Cc1cccc(NC(=O)Nc2ccc(=O)n3c2[C@@H]2C[C@@H](CN(C(=O)COc4ccccc4)C2)C3)c1	-8%	?	4%	i	?	-13%
COc1ccc(OCC(O)CN2CCC(=O)N(C3CCCC3)Cc3ccccc32)cc1 (configuration not stated)	.	40µM*	.	.	.	?
COc1ccc(-c2ccc3ncc(Nc4ccc5c(c4)OCO5)n3n2)cn1	-15%[87.6 µM]	?	-13%[70.6 µM]	i	0%[87.6 µM]	?
SMILES	SNCA viab count	HEK cytotox	hNpr1 antagonist	FLuc inh	SNCA expr inh	NIH3T3 tox
CNC(=O)c1cc(-c2cnc(OC)nc2)cc2c1OCCN2Cc1cccnc1	14%[87.6 µM]	2%[172 µM]	-1%[70.6 µM]	i	-3%[87.6 µM]	?
Cc1ccc(C(=O)N2CCCn3ccnc3C2C(C)C)c(=O)[nH]1 (configuration not stated)	0%	-1%	3%	i	2%	-14%
CN(Cc1ccccc1)C(=O)CN1C(=O)COc2ccc(C(=O)COc3ccc(F)cc3)cc21	-28%	20µM*	-1%	i	-8%	?
CC1(c2ccccc2)N(Cc2cccnc2)C(=O)OC12CCN(C(=O)Cc1ccccc1)CC2 (configuration not stated)	7%	-8%	8%	i	-25%	?
CC(C)[S+](=O)([O-])N1CCC2(CC1)CC(c1cccc(C(F)(F)F)c1)=NO2	.	-32%	.	.	.	-16%
OCc1ccc(CN2C[C@H](O)C[C@H]2c2nc(-c3ccc(F)cc3)no2)o1	0%[87.6 µM]	1%[172 µM]	5%[70.6 µM]	45µM*	110%[87.6 µM]	i
c1ccc(CCCN2CC[C@H](c3nc4ccccc4s3)C2)cc1	5%[87.6 µM]	100µM*	-20%[70.6 µM]	?	50%[87.6 µM]	89µM*
C[C@H]1[C@@H]2[C@H]3OC(=O)[C@H](C)C3CC[C@@]2(C)CC[C@@H]1NC(=O)c1ccncc1 (some centres not stated)	-5%[87.6 µM]	-29%[172 µM]	-4%[70.6 µM]	i	8%[87.6 µM]	-28%[138 µM]
COc1ccc(-c2cnc([C@@H]3COCCN3C3CCCCC3)[nH]2)cc1	-9%[87.6 µM]	32µM*	5%[70.6 µM]	i	-8%[87.6 µM]	?
O=C(NCCc1ccc(Cl)cc1)c1ccc2nnc(Cc3ccc(Cl)cc3)n2c1	-4%[12.5 µM]	28µM*	.	.	-6%	28µM*
CN1CCN(c2cc(=O)c3ccnc(Nc4ccc(F)c(Cl)c4)c3o2)CC1	4%[87.6 µM]	?	2%[70.6 µM]	i	?	100µM*
Cc1cc(C)c(CNC(=O)c2nc(-c3cccc(C(F)(F)F)c3)cc3[nH]ccc23)c(=O)[nH]1	?	40µM*	-16%	i	?	?
Cn1cccc1CN1CCCC(C(=O)NCc2ccccc2)CCNC(=O)CC1 (configuration not stated)	0%	79µM*	0%	i	-12%	?
Cc1nn(-c2ccccc2)c2c1C(C(C)C)N(C1CCN(C(=O)c3ccccn3)C1)C2=O (configuration not stated)	.	45µM*	.	.	.	-21%
COC(=O)[C@@H]1Cc2c([nH]c3ccccc23)[C@H]2C[C@@H](NCCNC(C)=O)C[C@@H](c3ccc(-c4ccccc4)cc3)N21	-1%	40µM*	1%	i	13%	?
COc1ccc(CN2C(=O)[C@@H]3C[C@@H](CN3C(=O)c3cnccn3)Oc3ccccc32)cc1	-13%[87.6 µM]	3%[172 µM]	0%[70.6 µM]	i	-26%[87.6 µM]	?
Cc1nn(-c2ccccc2)c2c1C(C(C)C)N(C1CN(C(=O)C3CCCC3)C1)C2=O (configuration not stated)	.	45µM*	.	.	.	40µM*
